Source: the supplement of paper PMC7411054
Counter-ions that a name gives are not always drawn.

What was measured:
Conditions in all cases: treatment time: 24 h
HepG2-CANX-COX4 [1] = assay: lowest phenotypically active concentration; higher = less potent
Method in brief: (§1)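 Live-cell features were measured per well and normalised to solvent control wells after fifteen gene-edited A549, HepG2 and WPMY1 reporter lines had been treated for 24 h at 0.3, 1, 3 or 9 µM in four wells each. A condition was deviating when ≥3 of 4 wells sat beyond the 95th percentile of control Euclidean distances. It was reproducible when the median replicate Pearson correlation exceeded the 95th percentile of non-replicates. Phenotypic activity demanded both.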

HepG2-GM130-SQSTM1 [2] = assay: as above
Method in brief: as §1

HepG2-TUBA1B-RELA [3] = assay: as above
Method in brief: as §1

WPMY1-ACTB-RAB5A [4] = assay: as above
Method in brief: as §1

WPMY1-GM130-SQSTM1 [5] = assay: as above
Method in brief: as §1

A549-CANX-COX4 = assay: phenotypically active (imaging signature differs from DMSO and reproducible) at any of 0.3-9 uM (binary (1 = active, 0 = inactive)); higher = active
Method in brief: as §1

A549-TP53BP1-CLTA = assay: as above
Method in brief: as §1

HepG2-ACTB-RAB5A = assay: as above
Method in brief: as §1

HepG2-CANX-COX4 [6] = assay: as above
Method in brief: as §1

HepG2-GM130-SQSTM1 [7] = assay: as above
Method in brief: as §1

HepG2-TP53BP1-CLTA = assay: as above
Method in brief: as §1

HepG2-TUBA1B-RELA [8] = assay: as above
Method in brief: as §1

WPMY1-ACTB-RAB5A [9] = assay: as above
Method in brief: as §1

WPMY1-CANX-COX4 = assay: as above
Method in brief: as §1

WPMY1-GM130-SQSTM1 [10] = assay: as above
Method in brief: as §1

WPMY1-TP53BP1-CLTA = assay: as above
Method in brief: as §1

WPMY1-TUBA1B-RELA = assay: as above
Method in brief: as §1

SMILES	lowest phenotypically active concentration (HepG2-CANX-COX4 [1])	lowest phenotypically active concentration (HepG2-GM130-SQSTM1 [2])	lowest phenotypically active concentration (HepG2-TUBA1B-RELA [3])	lowest phenotypically active concentration (WPMY1-ACTB-RAB5A [4])	lowest phenotypically active concentration (WPMY1-GM130-SQSTM1 [5])	phenotypically active (A549-CANX-COX4)	phenotypically active (A549-TP53BP1-CLTA)	phenotypically active (HepG2-ACTB-RAB5A)	phenotypically active (HepG2-CANX-COX4 [6])	phenotypically active (HepG2-GM130-SQSTM1 [7])	phenotypically active (HepG2-TP53BP1-CLTA)	phenotypically active (HepG2-TUBA1B-RELA [8])	phenotypically active (WPMY1-ACTB-RAB5A [9])	phenotypically active (WPMY1-CANX-COX4)	phenotypically active (WPMY1-GM130-SQSTM1 [10])	phenotypically active (WPMY1-TP53BP1-CLTA)	phenotypically active (WPMY1-TUBA1B-RELA)
CN1C/C(=C/c2ccc(B(O)O)cc2)C(=O)/C(=C/c2ccc(B(O)O)cc2)C1	3 µM	3 µM	3 µM	3 µM	≤ 0.3 µM	1 (active)	1 (active)	1 (active)	1 (active)	1 (active)	1 (active)	1 (active)	1 (active)	1 (active)	1 (active)	1 (active)	1 (active)
COc1cc2ncn(-c3cc(OCc4ccccc4C(F)(F)F)c(C(N)=O)s3)c2cc1OC	≤ 0.3 µM	≤ 0.3 µM	≤ 0.3 µM	≤ 0.3 µM		1 (active)	1 (active)	1 (active)	1 (active)	1 (active)	1 (active)	1 (active)	1 (active)	1 (active)	0 (inactive)	1 (active)	1 (active)
Nc1nc(N)nc(-c2cc(Cl)ccc2Cl)n1 [Irsogladine maleate]						0 (inactive)	0 (inactive)	0 (inactive)	0 (inactive)	0 (inactive)	0 (inactive)	0 (inactive)	0 (inactive)	0 (inactive)	0 (inactive)	0 (inactive)	0 (inactive)
Cc1ccc(S(=O)(=O)/C=C/C#N)cc1					9 µM	0 (inactive)	0 (inactive)	0 (inactive)	0 (inactive)	0 (inactive)	0 (inactive)	0 (inactive)	0 (inactive)	1 (active)	1 (active)	0 (inactive)	0 (inactive)
CCC1(c2ccccc2)NC(=O)N(C)C1=O (stereo not drawn) [Mephenytoin]						0 (inactive)	0 (inactive)	0 (inactive)	0 (inactive)	0 (inactive)	0 (inactive)	0 (inactive)	0 (inactive)	0 (inactive)	0 (inactive)	0 (inactive)	0 (inactive)
CC1(C)NC(=O)N(c2ccc([N+](=O)[O-])c(C(F)(F)F)c2)C1=O [nilutamide]						0 (inactive)	0 (inactive)	0 (inactive)	0 (inactive)	0 (inactive)	0 (inactive)	0 (inactive)	0 (inactive)	0 (inactive)	0 (inactive)	0 (inactive)	0 (inactive)
Cc1cc(C(C)(C)C)c(O)c(C)c1CC1=NCCN1 [oxymetazoline]					3 µM	0 (inactive)	0 (inactive)	0 (inactive)	0 (inactive)	0 (inactive)	0 (inactive)	0 (inactive)	0 (inactive)	0 (inactive)	1 (active)	0 (inactive)	0 (inactive)
COc1cc([C@@H]2c3cc4c(cc3[C@@H](O[C@@H]3O[C@@H]5CO[C@@H](C)O[C@H]5[C@H](O)[C@H]3O)[C@H]3COC(=O)[C@H]23)OCO4)cc(OC)c1O [etoposide]	1 µM	1 µM	1 µM	1 µM	1 µM	1 (active)	1 (active)	1 (active)	1 (active)	1 (active)	1 (active)	1 (active)	1 (active)	1 (active)	1 (active)	1 (active)	1 (active)
OC(CCN1CCCCC1)(c1ccccc1)C1CCCCC1 (stereo not drawn) [trihexyphenidyl]						0 (inactive)	0 (inactive)	0 (inactive)	0 (inactive)	0 (inactive)	0 (inactive)	0 (inactive)	0 (inactive)	0 (inactive)	0 (inactive)	0 (inactive)	0 (inactive)
C/C(=C/c1ccc(C(=O)O)cc1)c1ccc2c(c1)C(C)(C)CCC2(C)C					3 µM	0 (inactive)	0 (inactive)	0 (inactive)	0 (inactive)	0 (inactive)	0 (inactive)	0 (inactive)	0 (inactive)	1 (active)	1 (active)	1 (active)	0 (inactive)
C[C@H]1O[C@H](O[C@H]2[C@H](O)[C@@H](O)[C@@H](O[C@H]3[C@H](O)[C@@H](O)[C@H](O)O[C@@H]3CO)O[C@@H]2CO)[C@H](O)[C@@H](O)[C@@H]1N[C@H]1C=C(CO)[C@@H](O)[C@H](O)[C@H]1O [Acarbose]						0 (inactive)	0 (inactive)	0 (inactive)	0 (inactive)	0 (inactive)	0 (inactive)	0 (inactive)	0 (inactive)	0 (inactive)	0 (inactive)	0 (inactive)	0 (inactive)
Cc1nc(NC(=O)N2CCC[C@H]2C(N)=O)sc1-c1ccnc(C(C)(C)C(F)(F)F)c1 [alpelisib]	≤ 0.3 µM	1 µM	1 µM		3 µM	1 (active)	1 (active)	1 (active)	1 (active)	1 (active)	1 (active)	1 (active)	0 (inactive)	1 (active)	1 (active)	1 (active)	1 (active)
NCCNS(=O)(=O)c1cccc2cnccc12 [H-9 dihydrochloride]				9 µM		0 (inactive)	0 (inactive)	0 (inactive)	0 (inactive)	0 (inactive)	0 (inactive)	0 (inactive)	1 (active)	0 (inactive)	0 (inactive)	0 (inactive)	0 (inactive)
